Source: PubChem BioAssay (EPA / NIEHS)
Results filed as inconclusive are left out. Active and inactive are the calls of the source. Rule for the calls: active = hit-call score of the fitted dose curve at least 0.9, where 1 is the maximum; inconclusive = response in the unintended direction; inactive = score below 0.9.

Assays:
[1] = biological target: Estrogen receptor (Homo sapiens) + Estrogen receptor beta (Homo sapiens) (UniProt P03372+Q92731); assay: OT_ER_ERaERb_1440: Odyssey Thera (OT) 24-hour HEK293T Protein-Complementation Assay for Estrogen Receptor-alpha/-beta Homodimer (AID 2283356);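 note: heteromer of ER alpha and ER beta binding domains; hits raise reporter fluorescence and both agonists and antagonists give an increase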
How it was run: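 Heterodimerisation of ERα (aa 310-547) and ERβ (aa 263-489) ligand binding domains was tracked as fluorescence gain in stably transfected HEK293T cells following 24 h dosing, normalised to DMSO controls.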

[2] = biological target: Estrogen receptor beta (Homo sapiens) (UniProt Q92731); assay: OT_ER_ERbERb_0480: Odyssey Thera (OT) 8-hour HEK293T Protein-Complementation Assay for Estrogen Receptor-beta/-beta Homodimer (AID 2283357);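 note: active means signal gain over DMSO baseline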
How it was run: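 Fluorescence intensity, nuclear for agonists and nuclear plus cytoplasmic for antagonists, was quantified by laser scanning cytometry versus vehicle after 8 h treatment. The cells were HEK293T stably carrying ER beta LBD fragment-complementation partners.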

[3] = biological target: guinea pig Sigma Receptor, Non-selective Binding, SIGMAR1 (gene 100135589) (UniProt Q60492); assay: NVS_OR_gSIGMA_NonSelective: NovaScreen (NVS) Nuclear Receptor Binding Assay for guinea pig Sigma Receptor, Non-selective Binding (AID 2283367)
How it was run: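 Radioligand displacement on guinea pig brain membranes, read by filter-based scintillation counting 1 h after dosing. Loss of signal versus DMSO; initial duplicate single-point screen at 25 uM, actives followed in concentration series.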

[4] = test system: guinea pig Dopamine Transporter (DAT), gene 100714898; assay: NVS_TR_gDAT: NovaScreen (NVS) Transporter Assay for guinea pig Dopamine Transporter (DAT) (AID 2283369);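 note: active compounds lower bound radioligand signal relative to DMSO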
How it was run: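 Test chemicals were incubated 2 h with guinea pig striatal membranes and a radioligand; bound label was separated by filtration and counted. Screening ran at 25 uM, followed by concentration-response testing to a 50 uM maximum.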

[5] = biological target: human Dopamine Transporter (DAT), SLC6A3 (gene 6531) (UniProt Q01959); assay: NVS_TR_hDAT: NovaScreen (NVS) Transporter Assay for human Dopamine Transporter (DAT) (AID 2283374);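 note: activity means loss of bound radioligand signal relative to DMSO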
How it was run: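 Cell-free radioligand displacement binding at human DAT, 1 h after dosing, with filtration and scintillation counting. Primary screen in duplicate at 25 uM, actives then in concentration series. Loss of bound signal versus DMSO scored.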

[6] = biological target: rat Serotonin Transporter (SERT), Slc6a4 (gene 25553) (UniProt P31652); assay: NVS_TR_rSERT: NovaScreen (NVS) Transporter Assay for rat Serotonin Transporter (SERT) (AID 2283375)
How it was run: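 Steps: rat forebrain membranes dosed with chemical (25 uM duplicate primary; concentration series for actives); 1 h incubation; labelled ligand bound, filtered, counted by scintillation. Activity scored as signal loss vs DMSO.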

[7] = biological target: Peroxisome proliferator-activated receptor gamma (Homo sapiens) (UniProt P37231); assay: NVS_NR_hPPARg: NovaScreen (NVS) Nuclear Receptor Binding Assay for human Peroxisome Proliferator-activated Receptor gamma (PPARg) (AID 2283370)
How it was run: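 Fluorescence polarization measures competitive binding to extracted PPARg in a cell-free format. Reading is taken at 2 h; activity is signal loss relative to DMSO. Screening at 25 uM in duplicate preceded confirmatory dose series.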

[8] = biological target: Retinoic acid receptor alpha (Homo sapiens) (UniProt P10276); assay: NVS_NR_hRARa_Agonist: NovaScreen (NVS) Nuclear Receptor Binding Assay for human Retinoic Acid Alpha Receptor Agonism (RAR) (AID 2283361)
How it was run: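 Cell-free TR-FRET binding readout with extracted receptor protein, read 2 hours after dosing; gain-of-signal fitted relative to DMSO. Screened in duplicate at 25 uM, actives then run in concentration-response.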

[9] = biological target: human Adenosine Transporter (Adot), SLC29A1 (gene 2030) (UniProt Q99808); assay: NVS_TR_hAdoT: NovaScreen (NVS) Transporter Assay for human Adenosine Transporter (Adot) (AID 2283368)
How it was run: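 U937-derived membranes, cell-free radioligand binding, filter scintillation 1 h after dosing. 25 uM duplicate screen; hits (e.g. 30% inhibition) run in concentration-response up to 50 uM; loss of signal versus DMSO.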

[10] = biological target: Glucocorticoid receptor (Homo sapiens) (UniProt P04150); assay: NVS_NR_hGR: NovaScreen (NVS) Nuclear Receptor Binding Assay for human Glucocorticoid Receptor (GR) (AID 2283363)
How it was run: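 Cell-free radioligand displacement assay on extracted human GR, read 16 h after dosing by filter-based scintillation counting. Screened in duplicate at 25 uM, then concentration series for actives; loss of signal versus DMSO baseline.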

[11] = biological target: human Serotonin Transporter (SERT), SLC6A4 (gene 6532) (UniProt P31645); assay: NVS_TR_hSERT: NovaScreen (NVS) Transporter Assay for human Serotonin Transporter (SERT) (AID 2283372)
How it was run: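 Radioligand binding to native SERT in human platelet membranes, read by filter-based scintillation counting 1 h after dosing. Primary screen in duplicate at 25 uM; actives followed up in concentration series; loss of signal versus DMSO baseline.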

Sequence of Peroxisome proliferator-activated receptor gamma (Homo sapiens) (P37231 whole entry, looked up): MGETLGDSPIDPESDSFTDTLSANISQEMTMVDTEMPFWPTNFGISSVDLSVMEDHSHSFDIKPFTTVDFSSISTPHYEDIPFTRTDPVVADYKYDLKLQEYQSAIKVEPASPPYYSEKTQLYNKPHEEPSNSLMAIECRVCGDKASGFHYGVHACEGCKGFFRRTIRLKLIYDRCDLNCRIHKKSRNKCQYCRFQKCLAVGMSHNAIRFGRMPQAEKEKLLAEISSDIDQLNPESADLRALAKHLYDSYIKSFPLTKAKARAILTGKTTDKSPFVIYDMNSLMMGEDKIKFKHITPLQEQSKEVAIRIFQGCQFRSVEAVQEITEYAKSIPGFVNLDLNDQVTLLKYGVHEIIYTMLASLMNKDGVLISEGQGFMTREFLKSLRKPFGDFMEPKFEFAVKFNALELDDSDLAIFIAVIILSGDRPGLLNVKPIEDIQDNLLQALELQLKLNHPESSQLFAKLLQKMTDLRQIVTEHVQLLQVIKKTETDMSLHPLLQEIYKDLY
Sequence of guinea pig Sigma Receptor, Non-selective Binding, SIGMAR1 (gene 100135589) (Q60492 whole entry, looked up): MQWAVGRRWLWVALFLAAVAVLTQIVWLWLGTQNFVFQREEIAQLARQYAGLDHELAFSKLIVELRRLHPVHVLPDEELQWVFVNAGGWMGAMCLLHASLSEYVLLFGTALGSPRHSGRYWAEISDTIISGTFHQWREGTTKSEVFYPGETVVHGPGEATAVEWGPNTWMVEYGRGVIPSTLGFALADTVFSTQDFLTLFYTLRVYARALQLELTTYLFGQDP
Sequence of Estrogen receptor beta (Homo sapiens) (Q92731 whole entry, looked up, the tested form may be a part): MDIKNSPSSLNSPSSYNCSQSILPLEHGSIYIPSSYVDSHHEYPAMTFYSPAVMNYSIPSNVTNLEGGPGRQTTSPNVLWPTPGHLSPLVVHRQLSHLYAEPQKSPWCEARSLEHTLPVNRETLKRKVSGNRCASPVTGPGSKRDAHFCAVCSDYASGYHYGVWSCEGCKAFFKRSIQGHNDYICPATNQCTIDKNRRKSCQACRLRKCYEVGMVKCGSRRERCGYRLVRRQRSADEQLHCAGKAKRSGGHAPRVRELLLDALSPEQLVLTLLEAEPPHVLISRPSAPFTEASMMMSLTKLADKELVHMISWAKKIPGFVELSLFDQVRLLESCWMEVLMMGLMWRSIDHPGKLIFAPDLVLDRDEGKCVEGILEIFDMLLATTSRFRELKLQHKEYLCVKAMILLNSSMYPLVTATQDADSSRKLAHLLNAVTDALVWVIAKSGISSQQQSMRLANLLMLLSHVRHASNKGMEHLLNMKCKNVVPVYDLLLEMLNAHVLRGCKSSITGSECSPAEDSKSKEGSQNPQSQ
Sequence of human Dopamine Transporter (DAT), SLC6A3 (gene 6531) (Q01959 whole entry, looked up): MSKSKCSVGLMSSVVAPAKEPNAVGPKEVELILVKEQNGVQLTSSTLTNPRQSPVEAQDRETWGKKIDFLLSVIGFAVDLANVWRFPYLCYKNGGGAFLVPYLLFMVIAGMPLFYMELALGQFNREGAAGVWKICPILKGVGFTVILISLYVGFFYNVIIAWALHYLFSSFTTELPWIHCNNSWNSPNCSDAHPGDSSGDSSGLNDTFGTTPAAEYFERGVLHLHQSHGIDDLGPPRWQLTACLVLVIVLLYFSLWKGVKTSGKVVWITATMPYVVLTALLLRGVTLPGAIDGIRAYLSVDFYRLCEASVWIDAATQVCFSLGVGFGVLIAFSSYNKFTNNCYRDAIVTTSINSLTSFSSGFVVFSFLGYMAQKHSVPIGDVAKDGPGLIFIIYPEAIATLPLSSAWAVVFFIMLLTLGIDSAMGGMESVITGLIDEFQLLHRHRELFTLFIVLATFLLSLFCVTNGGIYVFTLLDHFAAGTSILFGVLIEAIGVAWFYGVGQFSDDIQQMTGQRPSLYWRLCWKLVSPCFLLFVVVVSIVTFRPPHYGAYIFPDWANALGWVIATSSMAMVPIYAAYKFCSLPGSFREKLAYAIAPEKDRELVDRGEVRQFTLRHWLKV
Sequence of rat Serotonin Transporter (SERT), Slc6a4 (gene 25553) (P31652 whole entry, looked up): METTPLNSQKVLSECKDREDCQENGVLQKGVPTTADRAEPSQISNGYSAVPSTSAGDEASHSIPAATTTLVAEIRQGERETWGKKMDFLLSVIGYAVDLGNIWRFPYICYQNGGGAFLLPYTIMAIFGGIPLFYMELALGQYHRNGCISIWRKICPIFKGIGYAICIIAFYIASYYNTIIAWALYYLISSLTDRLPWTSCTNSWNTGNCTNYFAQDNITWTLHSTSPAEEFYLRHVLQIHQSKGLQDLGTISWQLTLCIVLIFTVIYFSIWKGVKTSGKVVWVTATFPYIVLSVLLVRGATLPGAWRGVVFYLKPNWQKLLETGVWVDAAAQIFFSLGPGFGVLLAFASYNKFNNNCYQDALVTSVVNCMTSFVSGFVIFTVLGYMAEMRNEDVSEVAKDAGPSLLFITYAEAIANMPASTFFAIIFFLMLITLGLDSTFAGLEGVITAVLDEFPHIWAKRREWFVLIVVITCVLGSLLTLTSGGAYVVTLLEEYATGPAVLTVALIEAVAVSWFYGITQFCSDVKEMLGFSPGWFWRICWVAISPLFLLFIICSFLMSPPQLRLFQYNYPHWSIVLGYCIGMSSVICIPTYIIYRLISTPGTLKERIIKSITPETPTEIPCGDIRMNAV
Sequence of human Adenosine Transporter (Adot), SLC29A1 (gene 2030) (Q99808 whole entry, looked up): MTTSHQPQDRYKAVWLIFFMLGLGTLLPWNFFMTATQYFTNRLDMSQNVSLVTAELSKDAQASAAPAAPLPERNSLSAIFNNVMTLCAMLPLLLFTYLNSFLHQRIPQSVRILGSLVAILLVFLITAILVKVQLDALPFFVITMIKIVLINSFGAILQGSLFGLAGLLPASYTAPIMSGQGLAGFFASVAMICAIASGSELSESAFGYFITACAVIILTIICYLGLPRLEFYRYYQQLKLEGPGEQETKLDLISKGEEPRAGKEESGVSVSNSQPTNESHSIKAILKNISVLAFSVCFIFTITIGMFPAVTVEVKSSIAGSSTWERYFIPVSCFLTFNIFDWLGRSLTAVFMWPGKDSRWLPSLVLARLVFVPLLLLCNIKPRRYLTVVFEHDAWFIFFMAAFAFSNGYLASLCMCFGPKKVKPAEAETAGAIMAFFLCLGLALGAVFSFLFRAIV
Sequence of Estrogen receptor (Homo sapiens) + Estrogen receptor beta (Homo sapiens) (P03372 whole entry, looked up, the tested form may be a part): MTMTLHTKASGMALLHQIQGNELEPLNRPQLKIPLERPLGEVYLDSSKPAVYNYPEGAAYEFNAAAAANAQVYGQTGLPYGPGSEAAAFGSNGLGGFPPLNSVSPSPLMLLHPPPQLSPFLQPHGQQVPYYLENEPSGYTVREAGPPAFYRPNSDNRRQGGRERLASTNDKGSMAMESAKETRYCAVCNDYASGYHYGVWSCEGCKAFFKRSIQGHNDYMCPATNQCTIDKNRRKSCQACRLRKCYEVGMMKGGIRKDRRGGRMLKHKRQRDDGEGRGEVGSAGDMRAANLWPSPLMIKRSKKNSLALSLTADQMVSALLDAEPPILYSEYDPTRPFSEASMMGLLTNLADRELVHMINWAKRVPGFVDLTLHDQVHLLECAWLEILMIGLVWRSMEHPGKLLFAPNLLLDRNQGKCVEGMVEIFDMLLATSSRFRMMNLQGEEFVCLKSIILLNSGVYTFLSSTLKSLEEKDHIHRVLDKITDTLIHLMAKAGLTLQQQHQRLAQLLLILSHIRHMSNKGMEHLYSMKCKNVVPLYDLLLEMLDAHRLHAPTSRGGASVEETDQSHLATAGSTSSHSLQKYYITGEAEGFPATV
Sequence of Estrogen receptor (Homo sapiens) + Estrogen receptor beta (Homo sapiens) (Q92731 whole entry, looked up, the tested form may be a part): as the sequence (Q92731 whole entry, looked up, the tested form may be a part) above
Sequence of human Serotonin Transporter (SERT), SLC6A4 (gene 6532) (P31645 whole entry, looked up): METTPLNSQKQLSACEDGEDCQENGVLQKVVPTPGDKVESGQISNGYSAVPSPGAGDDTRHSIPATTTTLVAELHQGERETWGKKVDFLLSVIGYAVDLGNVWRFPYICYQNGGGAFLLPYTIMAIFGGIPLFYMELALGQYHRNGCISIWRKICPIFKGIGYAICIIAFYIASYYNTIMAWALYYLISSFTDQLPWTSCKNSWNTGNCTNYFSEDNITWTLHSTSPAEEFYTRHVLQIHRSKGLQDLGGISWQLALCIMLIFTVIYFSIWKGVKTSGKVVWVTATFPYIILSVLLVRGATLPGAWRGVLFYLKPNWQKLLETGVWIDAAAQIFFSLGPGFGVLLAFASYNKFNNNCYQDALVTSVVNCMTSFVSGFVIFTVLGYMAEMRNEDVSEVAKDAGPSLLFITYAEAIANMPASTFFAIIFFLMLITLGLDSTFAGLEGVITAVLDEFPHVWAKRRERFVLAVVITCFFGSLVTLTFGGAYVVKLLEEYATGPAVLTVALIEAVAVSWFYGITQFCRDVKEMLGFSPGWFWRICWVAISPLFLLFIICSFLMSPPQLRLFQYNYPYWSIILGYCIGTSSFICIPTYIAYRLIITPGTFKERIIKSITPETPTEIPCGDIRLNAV
Sequence of Retinoic acid receptor alpha (Homo sapiens) (P10276 whole entry, looked up): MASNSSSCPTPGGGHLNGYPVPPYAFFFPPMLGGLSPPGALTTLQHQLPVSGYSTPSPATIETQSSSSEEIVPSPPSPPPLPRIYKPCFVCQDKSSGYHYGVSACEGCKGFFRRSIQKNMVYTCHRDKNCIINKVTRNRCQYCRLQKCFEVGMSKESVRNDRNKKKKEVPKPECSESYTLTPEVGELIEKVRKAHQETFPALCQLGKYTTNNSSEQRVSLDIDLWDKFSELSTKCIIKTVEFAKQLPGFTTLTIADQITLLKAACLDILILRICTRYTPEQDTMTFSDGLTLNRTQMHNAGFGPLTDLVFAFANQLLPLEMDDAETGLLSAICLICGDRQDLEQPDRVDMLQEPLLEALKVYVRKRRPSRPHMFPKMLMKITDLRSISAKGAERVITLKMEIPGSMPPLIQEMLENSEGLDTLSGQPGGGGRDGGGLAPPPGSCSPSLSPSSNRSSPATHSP

## c1ccc(C[n+]2cccc3ccccc32)cc1
[1]
  outcome: inactive
[2]
  outcome: inactive
[3]
  AC50: 8.14 µM (active)
[4]
  AC50: 10.1 µM (active)
[5]
  AC50: 9.52 µM (active)
[6]
  AC50: 6.24 µM (active)

## CCCCCCCC[Si](OCC)(OCC)OCC
[2]
  outcome: inactive
[7]
  outcome: inactive

## CO[C@H]1/C=C/O[C@@]2(C)Oc3c(C)c(O)c4c(O)c(c(/C=N/N5CCN(C)CC5)c(O)c4c3C2=O)NC(=O)/C(C)=C\C=C\[C@H](C)[C@H](O)[C@@H](C)[C@@H](O)[C@@H](C)[C@H](OC(C)=O)[C@@H]1C
[2]
  outcome: inactive

## O=C(OCCCCCCOC(=O)c1ccccc1)c1ccccc1
[8]
  outcome: inactive

## CCCCCCCCCCCC[N+](C)(C)C
[2]
  outcome: inactive
[3]
  AC50: 0.123 µM (active)
[9]
  outcome: inactive
[4]
  AC50: 25 µM (active)
[7]
  outcome: inactive
[5]
  AC50: 10.5 µM (active)
[6]
  AC50: 13.7 µM (active)

## COc1ccc2cc(S(=O)(=O)N[C@H](CC(=O)N[C@H](Cc3ccc(CN4[C@H](C)CCC[C@@H]4C)cc3)C(=O)N(C)C(C)C)c3ccc4c(c3)OCO4)ccc2c1
[10]
  outcome: inactive
[3]
  AC50: 1.74 µM (active)
[9]
  AC50: 9.24 µM (active)
[4]
  AC50: 13.9 µM (active)
[11]
  outcome: inactive
[5]
  AC50: 12.1 µM (active)
